Source: PubChem (The Scripps Research Institute Molecular Screening Center)
TTR transcr act: increases transthyretin transcription; activation, % at 16.7 µM; AID 1117267; 92,000 compounds, 1.3% hits; SH-SY5Y TTR promoter Gaussia luciferase, luminescence; 100% = recombinant luciferase protein wells;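 active means activation above the mean of all tested compounds plus 3 SD, cut at about 9.5% in these data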;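 further: cells exposed to compounds for one day before reading; 0% = median of all test compound wells on the plate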
HuH7 TTR inh: decreases TTR transcription in HuH7 cells in activator counter-screen; shares compounds with TTR transcr act; HuH7 TTR promoter-Gaussia luciferase reporter, luminescence; inhibition, % at 16.7 µM; 1,100 compounds, 4% hits;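 active means average inhibition above the solvent-only control wells' mean plus 3 SD, cut at about 15% in these data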;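 further: 0% = cells with DMSO only and 100% = cells with inhibitor control FD; inhibitors lower well luminescence so higher value means more inhibition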
TTR up confirm: human TTR transcription activation, confirmation; activation, % at 16.7 µM; SHSY5Y TTR promoter Gaussia luciferase, luminescence; 100% = purified Lucia enzyme wells, no cells; AID 1117280; shares compounds with TTR transcr act; 1,100 tested, under 10 active;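 active means mean activation above a set limit taken from the earlier primary screen, cut at about 11% in these data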;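 further: 0% = DMSO-treated cells and 100% = recombinant Lucia luciferase without cells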
Numbers without * were called inactive. Only a selection was taken, and hits are over-represented in it overall.

SMILES	TTR transcr act	others
CCC[C@H]1[C@@H](NC(=S)Nc2ccccc2Cl)CC[C@@]23CCCN2C(=O)CCC[C@@H]13	1
COc1ccc(NC2=Nc3cccc4cccc2c34)cc1	15*	HuH7 TTR inh=-10;TTR up confirm=-1
COC(=O)[C@@]12CCCCC=C1N(CCc1ccc(Cl)cc1)C(=O)[C@H]2CC(=O)NCc1cccc(C(F)(F)F)c1	-1
COC(=O)c1sccc1NC(=O)c1cccc(OC)c1	1
COc1ccc(N2C(=O)C3C4C=CC(C4)C3C2=O)nn1 (stereo not given)	1
CCc1c2c3n4c1CCC[C@@H]4C[C@@H]3O[Si](C(C)C)(C(C)C)OC(C)C2=O (stereo not given in full)	-2
CN(C(=O)[C@@H]1CC=C[C@@H]2CCN(C3CCCCC3)C(=O)[C@@H]21)c1ccccc1	2
CS(=O)(=O)c1ccc(Cl)c(NC(=O)C2CCN(S(=O)(=O)c3cccs3)CC2)c1	1
N#Cc1ccc(C(=O)OCC(=O)Nc2cccnc2Cl)cc1	16*	HuH7 TTR inh=-10;TTR up confirm=-1
CCOC(=O)C1CCN(C(=O)CN(c2ccc3c(c2)OCO3)S(C)(=O)=O)CC1	18*	HuH7 TTR inh=-10;TTR up confirm=2
Cc1nn(-c2ccccc2)c(C)c1C(=O)NCCc1ccccc1	-1
CCOC(=O)c1cc(-c2ccccc2)n(CC(=O)NC(C)(C)C)c1C	1
CN(C(=O)[C@@H](C1CC1)[C@@H](O)c1ccc(Cl)cc1)c1ccccc1	-2
Cc1ccc(NC(=O)OC2CC3CC2[C@H]2CCCCN2[C@H]3Cc2ccccc2)cc1 (stereo not given in full)	0
CCCNC(=O)Cn1c(-c2ccc(F)cc2)cc(C(=O)OCC)c1C	1
COCCCNC(=O)c1ccc(Cn2c(=O)c3ccccc3n(Cc3ccc(C(C)C)cc3)c2=O)cc1	-2
COc1ccc(CNc2ncnc3cc(Cl)ccc23)cc1	-2
CC1=C(C(=O)Nc2ccc(C)cc2)C(c2ccc(N(C)C)cc2)NC(=O)N1 (stereo not given)	1
COC1OC(COCc2ccccc2)C2OC(C)(C)OC2C1O (stereo not given)	0
O=C(Nc1ccc(Cl)cc1)O[C@@H]1CC[C@@]23CCCN2C(=O)CCC[C@H]3C1	1
COC(=O)c1ccccc1NC(=O)NC1CCCC1	15*	HuH7 TTR inh=-2;TTR up confirm=-1
Cc1cccc(NC(=O)CSc2nnc(NC(=O)c3ccco3)s2)c1	11*	HuH7 TTR inh=-29;TTR up confirm=3
CC1(C)CC(=O)C=C(c2ccc(I)cc2)C1	2
Cc1nc(SCC(=O)N(C)c2ccccc2)[nH]c(=O)c1C	0
CCC(C)CCN1C(N(C)C)=NC[C@@H]1Cc1ccccc1 (stereo not given in full)	1
SMILES	TTR transcr act	others
COc1ccc(CNCc2cccc(C)c2)cc1	0
O=C(NC1CCCCC1)c1cccc(S(=O)(=O)N2CCOCC2)c1	2
COc1ccc(C(=O)C2CCN(C(=O)c3ccco3)CC2)cc1	11*	HuH7 TTR inh=11;TTR up confirm=-1
C/C(=N\N=C(/C)c1cccc(N)c1)c1cccc(N)c1	2
Nc1[nH]c(C(=O)c2ccccc2)c(-c2cccnc2)c1C(=O)NCCc1c[nH]c2ccccc12	-1
Cn1ccc2c(-c3ccc(C(=O)O)cc3)cc3c(c21)C1CCC3C1 (stereo not given)	12*	HuH7 TTR inh=-12;TTR up confirm=0
O=C(COC(=O)c1ccc(O)cc1)Nc1ccc(N2CCCCC2)cc1	3
O=C(NCCCc1ccccc1)O[C@@H]1CC[C@@]23CCCN2C(=O)CCC[C@H]3C1	-1
Nc1ccccc1SCC(=O)Nc1cccc2ccccc12	-1
C[C@@H]1CCN(C2CC2)S(=O)(=O)c2ccc(N3CCC[C@@H]3CO)cc2O1	0
CCOc1ccc(NC(=O)CN2CCN(CC(=O)Nc3ccc(C(=O)OC)cc3)CC2)cc1	-1
N/C(=N\O)c1cccc(CS(=O)(=O)c2ccccn2)c1	10.0*	HuH7 TTR inh=-11;TTR up confirm=0
Oc1ccccc1N1CCN(c2nnnn2-c2ccccc2)CC1	0
O=C(Nc1ccc2oc(-c3ccncc3)nc2c1)c1ccc2c(c1)OCCO2	-1
COc1cc(-c2cc(C(=O)OCC(=O)NC3CC3)c3ccccc3n2)cc(OC)c1OC	-3
